Source: PubChem BioAssay (several laboratories)
Mtb FBA inh = Mtb fructose-bisphosphate aldolase inhibition. 2.3% of 360,000 active. inhibition, % at 1 µM. purified M. tuberculosis FBA, fluorescence read-out. P9WQA3;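 also: 0% = vehicle and 100% = reference inhibitor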
RecA intein inh = blocks M. tuberculosis RecA intein splicing; AID 2221; P9WHJ3; cell-free RecA intein splicing, fluorescence; inhibition, % (concentration not given with the values); 0.75% of 290,000 active; in the data active = inhibition above about 30%;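 also: 0% = vehicle wells and 100% = reference inhibitor control wells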
CCHFV vOTU inh = blocks the CCHF virus ovarian tumor domain protease; CCHFV vOTU protease, Pep-AMC fluorescence; inhibition, % at 11.5 µM; 0.55% of 370,000 active; in the data active = inhibition above about 30%; also: 0% = vehicle wells with enzyme and 100% = no enzyme wells
GDH-TPI counter-1 = counter-screen for M. tuberculosis FBA inhibitors: GDH-TPI coupled enzymes | GDH-TPI coupled enzyme counterscreen, NADH absorbance | inhibition, % at 4.8 µM | 1.2% of 360,000 active; in the data active = inhibition above about 30%;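 also: 0% = DMSO wells and 100% = wells lacking the enzyme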
Mtb FBA confirm = Mtb FBA inhibition, confirmed; shares compounds with Mtb FBA inh; inhibition, % at 1 µM; purified M. tuberculosis FBA, fluorescence read-out; 78% of 5,600 active; AID 651616;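 also: 0% = vehicle wells and 100% = reference inhibitor wells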
GDH-TPI counter-2 = inhibits GDH-TPI coupling enzymes, flagging Mtb FBA hits. shares compounds with Mtb FBA inh. GDH-TPI coupled enzyme counterscreen, fluorescence. inhibition, % at 1 µM. 81% of 5,600 active. AID 652141; in the data active = inhibition above about 10%
* hit, by the source's call; i = inactive; · = no result shown; + = active, no number. An excerpt weighted towards active compounds, which were near 4.2% of everything screened. Rule as the data show it, unless noted: active = inhibition above about 27%; inactive = the rest.

SMILES	Mtb FBA inh	RecA intein inh	CCHFV vOTU inh	GDH-TPI counter-1	Mtb FBA confirm	GDH-TPI counter-2
COc1ccc(/C=C/C(=O)N2CCOCC2)cc1OC	5	0	0	21	·	·
O=C(CC1Sc2ccccc2NC1=O)OCc1cc(=O)oc2cc(O)ccc12 (centres undefined)	35*	-16	-18	21	91*	80*
COC(=O)c1ccc(C(=O)OC)c(NC(=O)CSCC(=O)O)c1	1	0	12	6	·	·
Cn1nc(C2CC2)cc1NC(=O)C1(C)CCN1C(=O)CC(c1ccccc1)c1ccccc1 (centres undefined)	1	·	8	3	·	·
COc1ccc(-c2nc(C#N)c(NCc3ccc(F)cc3)o2)cc1OC	103*	3	-12	10	74*	55*
COc1ccc(-c2cc(C(=O)N(C)CC(=O)Nc3cccc(F)c3)c3ccccc3n2)cc1	54*	0	-74	7	115*	83*
CCCN(CC(=O)Nc1ccc(Cl)cc1Cl)C(=O)/C=C/c1cc(OC)ccc1OC	28*	-13	-32	7	9	3
CCOc1ccc(-c2cc(C(=O)OC)nc3c2c(=O)n(C)c(=O)n3C)cc1	33*	-2	-54	9	118*	91*
CCOC(=O)c1c(C)[nH]c2cc(Br)c(OC)cc12	0	-4	6	3	·	·
CCN(C(=O)CSc1nc(N)cc(N)n1)C1CCS(=O)(=O)C1 (centres undefined)	0	-1	-7	2	·	·
COc1ccc(-c2nnn3c2Cn2c4ccccc4c(=O)n2[C@@H](C)C3)cc1	·	·	-14	·	·	·
Cn1c(=O)c2c(nc(NCc3ccccc3)n2C)n(C)c1=O	3	3	-9	-1	·	·
CC(C)(C)OC(=O)[C@H](Cc1ccccc1)NCC(=O)OCc1ccc(C(=O)NCc2ccccc2)cc1	·	·	16	·	·	·
c1ccc(CN2CCN(c3nc(N4CCOCC4)c4ccccc4n3)CC2)cc1	-5	0	-6	-9	·	·
CCOc1ccc2oc(C(=O)OC(C(=O)NC(N)=O)C(C)C)c(C)c2c1 (centres undefined)	40*	-2	-8	12	+	+
O=c1[nH]c(=O)n(Cc2ccccc2)c2nc(-c3ccc(C(F)(F)F)cc3)n(CCO)c12	69*	-5	7	6	134*	115*
CS(=O)(=O)c1ccc(Cl)c(NC(=O)COC(=O)COc2ccc3c(c2)CCC3)c1	3	-3	1	5	·	·
COc1ccc(/C=C/S(=O)(=O)NCCc2ccccc2)c(CNC(=O)OC(C)(C)C)c1	·	·	11	·	·	·
CC(=O)C(Cc1ccccc1)NC(=O)CN1CCN(Cc2ccccc2)CC1 (centres undefined)	4	1	-2	-2	·	·
CCC(=O)c1ccc(OC(=O)C2CCN(C3=NS(=O)(=O)c4ccccc43)CC2)cc1	2	·	-11	8	·	·
O=c1ccc(Cl)nn1-c1ccccc1	-1	0	-11	-2	·	·
COc1cccc(-c2cc3nc(-c4ccccc4)cc(N4CCC5(CC4)OCCO5)n3n2)c1	65*	-2	-62	3	1	-4
CCCCCCn1c(=O)n2n(c1=O)C[C@]1(OC(=O)NCc3ccco3)CN(S(=O)(=O)c3ccc(C)cc3)C[C@]1(O)C2	0	·	7	9	·	·
CCCN(CCC)CCNC(=O)c1cc2c(=O)n(CC)c3ccccc3c2s1	28*	-4	-38	22	63*	55*
O=C(CCc1ccccc1)NNC(=O)c1cc(Cl)ccc1O	35*	8	-49	9	0	-3
SMILES	Mtb FBA inh	RecA intein inh	CCHFV vOTU inh	GDH-TPI counter-1	Mtb FBA confirm	GDH-TPI counter-2
CC(=O)NCC1(c2ccccc2)CCN(CCCC(=O)c2ccc(F)cc2)CC1	-1	·	-3	5	·	·
COc1cccc(C(NC(C)=O)c2nc(-c3cccc(C(=O)O)c3)cs2)c1 (centres undefined)	5	·	-1	2	·	·
CCCOC(=O)c1ccc(Oc2coc3c(CN(CC)CC)c(O)ccc3c2=O)cc1	55*	-11	-134	22	16	12*
CCCN1CCN(C(c2cc3cc4c(cc3[nH]c2=O)OCO4)c2nnnn2C(C)(C)C)CC1 (centres undefined)	66*	-7	-56	12	58*	-3
COc1ccc2cc(-c3cc(C(=O)OCC(=O)NC4CCS(=O)(=O)C4)c4ccccc4n3)ccc2c1 (centres undefined)	28*	-20	-20	12	122*	96*
CCn1c(=O)c2cc(C(=O)N(C)CC(OC)OC)sc2c2ccccc21	35*	1	-35	21	+	+
COc1ccc(/C=N/N2CCN(c3ccccc3OC)CC2)cc1OC	2	0	-8	11	·	·
FC(F)(F)c1cccc(-c2ccn3ncnc3n2)c1	33*	-1	-14	0	-12	-6
Cc1cc(NCc2ccccc2)n2ncc(-c3ccccc3)c2n1	28*	6	-3	13	123*	123*
O=C(c1ccc(CSc2ccc(Cl)cc2)o1)N1CCOCC1	1	·	-11	·	·	·
